# Tau FP inhib: tau fibrillization inhibition (FP) | K18 P301L tau heparin fibrillization, Alexa594 FP, 6 h | Potency, µM (series often up to 57.7 µM), for the others: at the highest dose activity, negative = inhibition, hits mostly inhibitors | 0.39% of 280,000 active | AID 1468; note: nearly all actives have a fitted effect of over 55% in size
# Target sequence (P10636 561-689 P618L limits assumed): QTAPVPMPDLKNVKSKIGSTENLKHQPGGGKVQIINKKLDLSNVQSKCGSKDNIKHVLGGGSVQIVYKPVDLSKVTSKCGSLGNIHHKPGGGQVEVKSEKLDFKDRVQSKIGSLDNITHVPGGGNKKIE
#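 Compound effects on tau fibrillization are measured by Alexa 594 fluorescence polarization (ex 555, em 632 nm). K18 P301L tau is used at 15 uM with 0.24 uM labeled tracer, and 20 uM heparin induces aggregation over 6 hr at 37 C.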
# Tau fibril ThT: tau fibrillization inhibition (ThT binding); recombinant tau K18 P301L, heparin-induced fibrillization, ThT fluorescence; Potency, µM (top dose mostly 57.4 µM), inactives show at the top dose activity, negative = inhibition, most hits filed as inhibitors; 2.1% of 270,000 active; note: nearly all actives have a fitted effect of over 55% in size
#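 ThT emission at 510 nm, taken 1 hr after adding 30 uM dye, quantifies aggregates formed when 20 uM heparin acts on human tau K18 P301L for 6 hr at 37 C.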
# TexasRed fluor: counter-screen for TRb-SRC2 inhibitors: fluorescence interference; TRb/SRC2 Texas Red total fluorescence interference; Potency, µM (doses to about 106 µM), inactives show top-dose fluorescence change, negative = quenching; 0.29% of 280,000 active; AID 1479; active = well fitted curve in either direction with a large enough effect; inconclusive = small, poorly fitted or top-dose-only effect
#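 Flags fluorescent or light-absorbing compounds by total fluorescence, S + 2P, at 555 nm excitation and 632 nm emission. Mixture: 20 nM Texas Red SRC2 peptide, 0.6 uM human TRb LBD, 1 uM T3, 5% DMSO; compound exposure 5 h at ambient temperature.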
# Tau fluor counter: counter-screen for tau fibril formation inhibitors. tau K18 P301L (four-repeat tau fragment) Alexa594 fluorescence, heparin fibrillization. Potency, µM (top dose mostly 57.7 µM), without a hit: at the top dose activity change, negative = decrease. 0.93% of 280,000 active. AID 1463; note: nearly all actives have a fitted effect of over 55% in size
#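 Human K18 P301L tau (15 uM unlabeled plus 0.24 uM Alexa 594-labeled, final) in 100 mM sodium acetate pH 7 was mixed with compound and 20 uM heparin and incubated 6 hr at 37 C.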
# TRb-SRC2 inh: TRbeta-SRC2 interaction inhibition | TRbeta-SRC2 peptide binding, fluorescence polarization; receptor liganded with 1 µM T3 | Potency, µM (titrated, usually from 106 µM), inactives show at the highest dose activity change, negative = inhibition, actives largely listed as inhibitors | AID 1469 | P10828 | 0.065% of 280,000 active;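 note: plate controls were bound peptide for no effect and peptide without receptor for full effect; nearly all actives have a fitted effect of over 50% in size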
# Target sequence (P10828 whole entry, looked up): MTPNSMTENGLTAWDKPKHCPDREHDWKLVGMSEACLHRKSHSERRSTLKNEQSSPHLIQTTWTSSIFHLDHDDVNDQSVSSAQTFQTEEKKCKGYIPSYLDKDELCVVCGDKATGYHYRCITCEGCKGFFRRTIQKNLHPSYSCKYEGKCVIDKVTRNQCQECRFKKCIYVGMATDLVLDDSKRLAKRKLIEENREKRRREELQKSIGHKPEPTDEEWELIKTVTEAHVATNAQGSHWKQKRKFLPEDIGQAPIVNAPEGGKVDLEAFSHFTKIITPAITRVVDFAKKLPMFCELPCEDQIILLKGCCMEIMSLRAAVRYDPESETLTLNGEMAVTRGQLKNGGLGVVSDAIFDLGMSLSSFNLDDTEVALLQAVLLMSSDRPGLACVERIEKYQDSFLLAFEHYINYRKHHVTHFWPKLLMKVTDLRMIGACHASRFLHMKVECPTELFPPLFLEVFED
#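 Polarization signal, normalized between peptide-alone and full complex controls, measured compound effects on T3-liganded human TRb LBD (0.6 uM) binding 20 nM Texas Red SRC2 peptide after 5 hr.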
# Numbers without * were called inactive; ? = inconclusive; . = no result given; ! = not active in a repeat; [ ] = dose if it differs, or a comment. Most compounds without a hit are left out; they make up all but 3% or so of the library. Unless noted, calls come from the whole dose curve; as a rule, active = well fitted curve in the direction sought with a large enough effect; inconclusive = small, poorly fitted or top-dose-only effect, or another doubt; inactive = no such curve, though single readings can be large; an effect the other way counts as inactive or inconclusive. Unless noted, % is set by controls: 0 for no effect and ±100 for the full control effect; potency is the fitted concentration of half-maximal effect.
SMILES,Tau FP inhib,Tau fibril ThT,TexasRed fluor,Tau fluor counter,TRb-SRC2 inh
Cn1c(C(C#N)C2=C(Cl)C(=O)N(c3ccccc3)C2=O)nc2ccccc21 (stereo unspecified),?,13µM*,?,16µM*[quencher],45µM*
CCC(Sc1nc(C)cc(C)n1)C(=O)NC1=NN=C(c2ccc(C)cc2)CS1 (stereo unspecified),?,32µM*,-6%,-17%,-3%
CC(C)(C)OC(=O)N1CCC(c2c(C(=O)NCCN3CCOCC3)cnn2-c2ccc(F)cc2)CC1,-9%,-4%,?,-6%,-3%
COc1cccc(/C=N/Nc2cc(Cl)nc(C)n2)c1O,2%,?,-7%,-18%,3%
O=C(CSc1ccccc1)N1CCc2c([nH]c3ccccc23)C1c1ccc(Cl)cc1 (stereo unspecified),-4%,-1%,-1%,-9%,-7%
CC(C)c1ccc(N2C(=O)/C(=C/N(C)C)SC2=S)cc1,?,.,28µM*[fluorescent],?,?
COc1cc(/C=N/NC(=O)c2cncc(Br)c2)ccc1OC(=O)c1ccc2c(c1)OCO2,5%,-8%,-2%,0%,9%
NS(=O)(=O)c1ccc(NC(=O)COC(=O)c2cn(-c3ccccc3)nc2-c2ccccc2)cc1,11µM*,0%,-2%,?,-3%
O=C1N=c2ccc(Br)cc2=C1c1sc(=S)n(NS(=O)(=O)c2ccccc2)c1O,?,11µM*,-1%,14µM*[quencher],-2%
COc1ccc2c(c1)c1c(c(=O)n(-c3ccccc3C)c(=O)n1CC(=O)N1CCCC1)n2C,3%,13%,-5%,11%,-1%
CCC(C)(C)C(=O)Nc1cc([N+](=O)[O-])ccc1Cl,1%,0%,-2%,-2%,-4%
CC#CCN1c2ccccc2[C@]23C[C@@H](C(=O)OC)N(C(=O)c4cccs4)C2=NC(C(=O)OC)=C(C(=O)OC)[C@H]13,2%[11.6 µM],-5%[11.5 µM],-4%[11.2 µM],-8%[11.6 µM],10%[11.2 µM]
CSc1cccc(NC(=O)Cn2ncn3c(cc4ccccc43)c2=O)c1,-8%,-16%,-9%,20µM*[quencher],6%
COc1cc(/C=C2\C(=O)N(c3ccccc3)N=C2C)ccc1Oc1ccc([N+](=O)[O-])cc1[N+](=O)[O-],-10%,?,-12%,?,?
O=C1C2=C(Nc3ccccc3SC2c2ccc(Cl)c(Cl)c2)c2ccccc21 (stereo unspecified),?,?,-1%,?,3%
COc1ccccc1NC(=O)N1CCOc2ccccc21,4%,?,-6%,13µM*[quencher],-2%
Cc1ccc(NC(=O)CN2C(=O)N/C(=C/c3ccco3)C2=O)cc1,?,?,50µM*[quencher],-24%,11%
COc1ccc(/C=C/C(=O)c2ccc(OC)cc2OC)c(OC)c1,5%,?,0%,-19%,6%
O=C(/C=C/c1ccco1)Nc1cccnc1Cl,?,?,0%,-18%,-7%
CCOc1ccc(CCNC(=O)c2nc(-c3cccc(F)c3)n3c2CCCCC3)cc1OCC,7%,-11%,63µM*[quencher],5%,-27%
Cc1ccc(-c2nc3c(C)cccn3c2Nc2ccccc2C)s1,2%,?,1%,?,-5%
O=C(Nc1ccc(F)cc1)Nc1cc(OCC(F)(F)F)cc(OCC(F)(F)F)c1,8.9µM*,-4%,11%,?,5%
CC1CCCN(C2=C(NS(=O)(=O)c3ccc(Cl)cc3)C(=O)c3ccccc3C2=O)C1 (stereo unspecified),-3%,?,4%,-4%,0%
N#CC(C#N)=C(N)/C(C#N)=C/c1ccc2[nH]ccc2c1,-13%,14µM*,-13%,?,0%
COc1ccc(Nc2cc(C(=O)NCCCN(C)C3CCCCC3)c3ccccc3n2)cc1,?,?,-2%,11µM*[quencher],-5%
SMILES,Tau FP inhib,Tau fibril ThT,TexasRed fluor,Tau fluor counter,TRb-SRC2 inh
COc1ccc(OC)c(NC(=O)CCc2c(C)nc3c(c(C)nn3C(C)(C)C)c2C)c1,-2%,-16%,0%,-26%,-7%
CCOC(=O)c1c(-c2ccc(C)cc2)csc1NC(=O)c1cc(=O)c2cc(C)cc(C)c2o1,-3%,-18%,10%,-12%,9%
Cn1cc(/C=C2/SC(=O)N(c3ccccc3)C2=O)c2ccccc21,5%,6%,0%,-17%,-2%
COc1ccc(OC)c(NC(=O)c2ccc3c(c2)c(C)c(C)n3Cc2ccc(F)cc2)c1,6%,-9%,-1%,?,10%
Cc1ccc(Cl)cc1NC(=O)Nc1nnc(N2CCCC(C)C2)s1 (stereo unspecified),-2%,-15%,0%,-13%,0%
N#C/C(=C(/O)c1ccco1)c1nc2ccccc2s1,11%,?,-9%,-17%,1%
CCn1c(C)nc2cc(C(=O)N=Nc3c(O)[nH]c4c(C)cc(C)cc34)ccc21,-12%,7.1µM*,2%,-26%,-6%
CCOC(=O)Cn1c(=O)c2c(nc(N3CCOCC3)n2Cc2ccccc2)n(C)c1=O,-8%,0%,-2%,-2%,-4%
N#Cc1c(C(F)(F)F)cc(-c2cccs2)nc1SCC(=O)Nc1cccc(C(F)(F)F)c1,?,-11%,-4%,-22%,-2%
Cc1nc(NC(=O)c2ccco2)sc1-c1csc(Nc2ccc(Cl)cc2)n1,10%,7.1µM*,2%,?,-7%
O=C(NCc1cccnc1)C(=O)NCC(c1cccnc1)N1CCN(c2ccccc2F)CC1 (stereo unspecified),-4%,-11%,100µM*[quencher],-13%,-24%
CCn1c(CSc2nnc(-c3ccncc3)n2CCOC)nc2cc(C(=O)O)ccc21,5%,0%,50µM*[fluorescent],16%,13µM*
Cc1ccc(-n2ncc(C(=O)N3CCCCC3)c2C2CCN(C(=O)OC(C)(C)C)CC2)c(C)c1,-3%,-8%,0%,-4%,4%
O=C(CSc1ncc(-c2ccccc2)[nH]1)Nc1cccc(C(F)(F)F)c1,?,-16%,-1%,16µM*[quencher],-1%
O=C(CSc1nc2c([nH]c3ccccc32)c(=O)n1-c1ccc(F)cc1)N1CCCCCC1,-10%,4%,4%,0%,4%
CSc1cccc(NC(=O)N2CCN(S(=O)(=O)c3ccc4c(ccn4C)c3)CC2)c1,?,7%,4%,-29%,4%
CC(C)C1C(=O)Nc2ccc(S(=O)(=O)NCCc3ccc(Cl)cc3)cc21 (stereo unspecified),?,-3%,-4%,?,5%
Cc1cc(C)c(C#N)c(Cl)n1,-3%,2%,-3%,-1%,14%
COC/C=C/C1=CC2=CC(=O)C(C)(OC(=O)c3cnc4ccccc4n3)C(=O)C2=CN1c1ccccc1 (stereo unspecified),?,13µM*!,-3%[11.2 µM],?,-1%[11.2 µM]
O=C(Nc1ccc(Cl)cn1)c1ccc(-c2cc(Cl)ccc2Cl)o1,?,7.9µM*,2%,?,-1%
CCOC(=O)N1CCN(c2nc(-c3ccc(OC)cc3)no2)CC1,-3%,?,-1%,-11%,-14%
O=c1cc(O)c2sc(Nc3ccc(F)cc3)nc2[nH]1,?,28µM*,-7%,?,7%
N#CNC(=Nc1cccc(C(F)(F)F)c1)SCc1ccc(C(=O)O)cc1,-14%,?,1%,-10%,-3%
